D1 ag = human D1 receptor agonism; HEK293 T-REx D1 cells, calcium flux, agonist mode; 1% of 360,000 active; activation, % at 2 µM; P21728; note: 0% is about no effect
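Agonism was scored from calcium flux recorded over 180 s (1 read/s) after pintool compound addition, following a 10-cycle baseline. Cells were inducible force-coupled HEK293 TREx D1, plated overnight at 30 C and loaded with no-wash calcium dye.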
D1 antag = antagonists of human D1 dopamine receptor; P21728; HEK293 TREx D1 cells, calcium flux, dopamine EC80; active compounds read low; AID 504652; activity change, negative = inhibition, % at 10 µM; 3.2% of 360,000 active; in the data active = activity change below about -30%; note: % is set by controls: 0 for no effect and ±100 for the full control effect
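Tetracycline-induced HEK293 T-REx cells with force-coupled D1 receptor were loaded with a no-wash calcium dye. Compound was added after a 10 s baseline and read kinetically for 180 s; EC80 dopamine was then added and calcium flux followed another 180 s.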
Epigenetic reg = derepresses silenced GFP reporter in murine cells | murine LDR cells, GFP reporter derepression, 30 h | Potency, µM (series often up to 53.9 µM), inactives show at the highest dose GFP activation, hits mostly activators | 0.2% of 280,000 active; active = well fitted activation curve with a large enough effect; note: potency is the fitted concentration of half-maximal effect; % of control where 0% means no effect; nearly all actives have a fitted effect of over 60% in size
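Reporter derepression read as number of fluorescent GFP-positive objects, 20-120 um in size, counted by laser-scanning cytometer. Mouse LDR line with an epigenetically silenced CMV-GFP locus; compound incubation 30 h, 37 C.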
TRHR enhancer = TRH receptor (human) allosteric enhancement; P34981; TRHR cells, fluo-8 calcium fluorescence, EC20 TRH enhancement; enhancement, % at 2 µM; 0.66% of 360,000 active; AID 493056; in the data active = enhancement above about 30%; note: 0% is about no effect
Target sequence (P34981 whole entry, looked up): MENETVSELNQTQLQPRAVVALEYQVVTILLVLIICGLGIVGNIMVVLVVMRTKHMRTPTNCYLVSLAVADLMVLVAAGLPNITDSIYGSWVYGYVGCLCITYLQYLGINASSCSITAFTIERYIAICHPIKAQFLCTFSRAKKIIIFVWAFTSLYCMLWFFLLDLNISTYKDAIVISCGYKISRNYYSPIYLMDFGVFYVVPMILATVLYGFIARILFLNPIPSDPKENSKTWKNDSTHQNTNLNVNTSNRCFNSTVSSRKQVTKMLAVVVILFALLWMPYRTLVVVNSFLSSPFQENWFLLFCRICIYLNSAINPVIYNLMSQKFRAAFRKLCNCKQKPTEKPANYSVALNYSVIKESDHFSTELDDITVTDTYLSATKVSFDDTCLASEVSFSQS
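TRHR-expressing cells loaded with fluo-8 calcium dye were read kinetically (ex 480/em 530) during compound addition, then stimulated with an EC20 of TRH (10 nM final). Enhancement of the Gq-mediated intracellular calcium response was scored.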
D1 potentiator = human D1 dopamine receptor positive modulation; P21728; HEK293 TREx D1 cells, calcium flux, dopamine EC20 potentiation; potentiation, % at 10 µM; 0.036% of 360,000 active; AID 504651; in the data active = potentiation above about 30%; note: 0% is about no effect
TRHR ag = activates the human TRH receptor. P34981. TRHR cells, calcium flux fluo-8, FDSS agonist mode. activation, % at 2 µM. 0.18% of 360,000 active; note: 0% is about no effect
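TRHR-expressing cells, plated overnight in medium with 10% serum, were loaded with fluo-8 calcium dye at room temperature. After a 10 s baseline, library compound was pin-added and calcium release was recorded kinetically (ex 480/em 530) as agonist response.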
* hit, by the source's call; ? = inconclusive; nt = not tested or not shown; ! = not confirmed by another sample. A selection: hits, their analogues and other compounds. The true share with any hit is near 4.6%. Cut-off read from the data, not from the text of the source, unless noted: active = activation above about 30%; inactive = the rest.

SMILES | D1 ag | D1 antag | Epigenetic reg | TRHR enhancer | D1 potentiator | TRHR ag
CCCCN(C)CC(O)Cn1cc(/C=C/C(=O)c2ccc(Br)cc2)c2ccccc21 (centres undefined) | 126* | -57* | 6% | -3 | -3 | 7
COc1cccc(OC(=O)c2cc3ccccc3oc2=O)c1 | 5 | -30* | 0% | -2 | -2 | 0
CCCCC[C@H](O)/C=C/[C@@H]1[C@@H](C/C=C\CCCC(=O)O)[C@@H](O)C[C@@H]1O | nt | nt | 0% | nt | nt | nt
CN(CC(O)COc1ccc2ccccc2c1)C1CCCCC1 (centres undefined) | 32* | -3 | nt | -7 | -8 | 2
CC(C)NC(=O)c1ccc2c(c1)nc1n2CCCCC1 | 0 | 1 | 3% | -1 | -1 | 0
CC(NCCC1(Cc2ccccc2Cl)CCOC(C)(C)C1)c1cccs1 (centres undefined) | 47* | 10 | 0% | 5 | 8 | -1
CC(C)CNC(=S)N1CCC(c2nc(-c3ccc(F)cc3)no2)CC1 | 19 | -34* | 6% | -6 | -8 | 0
CCCCOC(=O)c1ccccc1N1C(=O)C2C3CCC(C3)C2C1=O (centres undefined) | 5 | -32* | 0% | -7 | -12 | 0
CC(C)(C)OC(=O)NCCc1nnc(SCC(N)=O)o1 | 4 | -2 | -5% | 1 | 1 | 0
CCC(C)NC(=O)CCNS(=O)(=O)c1ccc(Br)cc1 (centres undefined) | 2 | -93* | 2% | 7 | 2 | -1
COc1ccc(CNC(=O)COc2ccc(C(=O)c3ccc(F)cc3)cc2)cc1 | 10 | -30* | 0% | -6 | -1 | 0
Cc1ccc(CC(=O)Nc2ccc(F)c([N+](=O)[O-])c2)cc1 | 9 | -43* | 0% | -4 | -9 | -1
O=C(NCCc1ccc(Cl)cc1)c1ccc2c(c1)OCO2 | 4 | -29 | nt | -4 | -8 | -1
Cc1ccc(C(=O)NCCN2CCOCC2)cc1 | -1 | 13 | -1% | 0 | -3 | 0
CCOc1ccccc1NC(=O)Cn1c(=O)ccc2cc(S(=O)(=O)N3CCCC3)ccc21 | 3 | 13 | 0% | -6 | -4 | 0
CCCCCC#CC[C@@H](O)/C=C/C=C/C=C\[C@@H](O)CCCC(=O)O | nt | nt | -1% | nt | nt | nt
O=C(NCc1ccccc1Cl)c1cc(-c2ccccc2)n[nH]1 | 1 | -6 | -2% | 0 | -3 | -1
Cc1cccc(-c2c3c(=O)n(C)c(=O)n(C)c3cn2-c2cc(N)c(Cl)cc2Cl)c1 | 2 | 9 | -2% | 4 | 0 | 0
CCOC(=O)c1cc(-c2ccc(C)cc2)n(CCCC(=O)Nc2cc(C)ccc2C)c1 | 4 | -6 | 2% | 6 | -8 | 1
O=C(NCCCc1nc2ccccc2n1Cc1ccc(Cl)cc1)c1ccco1 | 81* | -31* | -2% | 8 | -2 | -1
CC(C)COCc1ccc(O)c2ncccc12 | 0 | -7 | ? | 8 | 7 | 0

Compound activity deposited in PubChem by National Center for Advancing Translational Sciences (NCATS).
